# Experimental data: PubChem BioAssay (EPA / NIEHS)
# Results filed as inconclusive are left out. The source made the active and inactive calls. Rule for the calls, unless noted: active = hit-call score of the fitted dose curve at least 0.9, where 1 is the maximum; inconclusive = response in the unintended direction; inactive = score below 0.9. Peptide text beside a SMILES is read from it.
# Legend:
# [1] = Tanguay_ZF_120hpf_SWIM_legacy: (Legacy) Oregon State University Tanguay Lab 120 Hour Post-fertilization zebrafish Assay for Swim Bladder Malformation (AID 2283654);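 note: swim bladder malformation in each larva scored yes or no under brightfield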
# Procedure, shortened: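 Dechorionated wild-type Tropical 5D zebrafish embryos, one per well from 6 hpf, were statically exposed at 28C until 120 hpf in 0.64% DMSO. Swim bladder malformation scored as present/absent by brightfield microscopy; not scored in dead larvae.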
# [2] = Tanguay_ZF_120hpf_TRUN_legacy: (Legacy) Oregon State University Tanguay Lab 120 Hour Post-fertilization zebrafish Assay for Truncated Body (AID 2283655)
# Procedure, shortened: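 Truncated body is recorded as a binary endpoint at 120 hpf by brightfield imaging of wild-type 5D larvae. Exposure runs statically from 6 hpf at 28C with 0.64% DMSO; embryos dying earlier are not scored.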
# [3] = Tanguay_ZF_120hpf_NC_legacy: (Legacy) Oregon State University Tanguay Lab 120 Hour Post-fertilization zebrafish Assay for Notochord and Tail Malformation (AID 2283656)
# Procedure, shortened: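 Dechorionated 5D zebrafish, 1/well from 6 hpf; static exposure to 120 hpf, 28C, sealed, dark; final DMSO 0.64% v/v. NC scored binary (present/absent); dead embryos not scored. Fit vs DMSO baseline, gain direction.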
# [4] = system: Thyroperoxidase (TPO), gene 54314; test: CCTE_Simmons_AUR_rTPO: CCTE's Amplex UltraRed Assay for Thyroperoxidase (TPO) Inhibition, Simmons Lab (AID 2283662);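 note: potency for loss of signal meaning inhibition of peroxidase activity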
# Procedure, shortened: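 Rat thyroid microsomes (5 ug protein) were incubated with test compound (8 concentrations, 5 nM–87.5 uM final, 0.5% DMSO), 25 uM Amplex UltraRed and 300 uM H2O2 in 200 mM phosphate buffer for 30 min at 37C in the dark; fluorescence read at 544/590 nm.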
# [5] = Tanguay_ZF_120hpf_TR_legacy: (Legacy) Oregon State University Tanguay Lab 120 Hour Post-fertilization zebrafish Assay for Touch Response (AID 2283667)
# Procedure, shortened: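 Tropical 5D wild-type zebrafish embryos statically exposed to 120 hpf at 28°C, sealed and dark-covered, 0.64% DMSO final; touch response scored as present/absent by brightfield microscopy at 120 hpf. Trimethyltin chloride 5 uM positive control; dead embryos not scored.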
# [6] = Tanguay_ZF_120hpf_ActivityScore_legacy: (Legacy) Oregon State University Tanguay Lab 120 Hour Post-fertilization zebrafish Assay Score for Activity (AID 2283742)
# Procedure, shortened: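 Dechorionated Tropical 5D embryos, one per well from 6 hpf, statically exposed to 120 hpf at 28 °C in 0.64% DMSO. Mortality and malformations scored binary by brightfield microscopy; activity score combines 18 endpoints, fitted positively versus DMSO.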
# [7] = CCTE_Simmons_CellTiterGLO_HEK293T: Viability Assessment in CCTE's Assays for Thyroperoxidase (TPO) Inhibition, Simmons Lab (AID 2283665);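 for AC50: cells exposed to compound for 24 h before readout; actives reduce ATP signal below DMSO vehicle meaning cytotoxicity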
# Procedure, shortened: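 Cytotoxicity counter-screen: human HEK293T cells in low-serum (1% FBS) medium receive test chemical, 5 nM to 87.5 uM final, for 24 h; ATP is quantified by luciferase luminescence.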
# [8] = CEETOX_H295R_MTT_cell_viability: Viability Assessment in the CeeTox HT-H295R MTT Assay (AID 2283718; active = hit-call score of the fitted dose curve at least 0.9, where 1 is the maximum; inactive = score below 0.9;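 for AC50: curve fitted both ways so AC50 may mark viability loss or gain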)
# Procedure, shortened: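 Human H295R adrenal cells, prestimulated 48 h with 10 uM forskolin, were exposed 48 h to chemicals in 0.1% DMSO. Viability was measured in the same wells by MTT (0.5 mg/ml, 4 h, 37 C), absorbance 570/650 nm, as percent of controls.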
# [9] = target: Luciferin 4-monooxygenase (Photinus pyralis) (UniProt P08659); test: CCTE_Simmons_QuantiLum_inhib_2: CCTE's Firefly Luciferase Inhibition Assay, Simmons Lab (AID 2283767)
# Luciferin 4-monooxygenase (Photinus pyralis), sequence (P08659 whole entry, looked up): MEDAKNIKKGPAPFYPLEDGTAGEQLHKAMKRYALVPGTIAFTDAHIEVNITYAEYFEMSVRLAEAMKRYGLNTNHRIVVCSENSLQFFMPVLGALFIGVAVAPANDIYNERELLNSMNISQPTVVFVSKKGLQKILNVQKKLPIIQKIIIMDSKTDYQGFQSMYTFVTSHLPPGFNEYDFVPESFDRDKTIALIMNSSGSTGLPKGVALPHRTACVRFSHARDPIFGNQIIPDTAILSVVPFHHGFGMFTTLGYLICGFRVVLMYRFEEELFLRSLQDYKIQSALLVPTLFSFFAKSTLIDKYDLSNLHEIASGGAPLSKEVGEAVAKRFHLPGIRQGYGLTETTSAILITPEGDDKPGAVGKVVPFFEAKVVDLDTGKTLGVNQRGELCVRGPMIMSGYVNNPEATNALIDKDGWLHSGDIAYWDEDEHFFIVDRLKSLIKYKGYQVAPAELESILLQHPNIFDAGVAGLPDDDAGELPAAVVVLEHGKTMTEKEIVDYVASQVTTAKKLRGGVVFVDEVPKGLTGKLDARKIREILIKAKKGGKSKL
# Procedure, shortened: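 Counter-screen for nonspecific enzyme inhibition: purified firefly luciferase incubated 30 min at 37C with chemicals up to 87.5 uM final, then luminescence measured after luciferin/dATP injection; activity fitted against DMSO baseline.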
# [10] = ACEA_AR_agonist_AUC_viability: ACEA Biosciences xCELLigence Real-Time Cell Analysis on Androgen Receptor Agonism for Viability (AID 2283775);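 for AC50: viability read 80 hours after compound addition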
# Procedure, shortened: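 Read-out is area under the impedance curve at 80 h post-dose in 22Rv1 cells, with DMSO as baseline and signal loss taken as reduced viability. Compounds ran in duplicate from 100 uM final.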
# [11] = STM_H9_OrnCyssISnorm_ratio: Stemina devTOX quickPredict H9 human embryonic stem cell (hESC)-based Assay for Ornithine (ORN):Cystine (CYSS) Ratio (AID 2283714)
# Procedure, shortened: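 Undifferentiated H9 hESCs exposed 72 h, media and compound replaced every 24 h; final 24-h conditioned media deproteinized and analysed by UPLC-HRMS against C13 spike-ins. Value is the internal-standard-normalized ORN/CYSS ratio versus 0.1% DMSO.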
# [12] = STM_H9_OrnithineISnorm_perc: Stemina devTOX quickPredict H9 human embryonic stem cell (hESC)-based Assay for Ornithine (ORN) Metabolite Biomarker, Normalized (AID 2283712; active = hit-call score of the fitted dose curve at least 0.9, where 1 is the maximum; inactive = score below 0.9;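 note: ornithine released into spent medium during last day measured by mass spectrometry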)
# Procedure, shortened: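 Cells: undifferentiated H9 hESC. Dosing: 72 h, media replaced every 24 h. Sample: final 24-h conditioned media, 40% acetonitrile. Read: UPLC-HRMS ornithine area vs 13C standard, % DMSO control.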
# [13] = STM_H9_CystineISnorm_perc: Stemina devTOX quickPredict H9 human embryonic stem cell (hESC)-based Assay for Cystine (CYSS) Metabolite Biomarker, Normalized (AID 2283713; active = hit-call score of the fitted dose curve at least 0.9, where 1 is the maximum; inactive = score below 0.9)
# Procedure, shortened: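 Secreted cystine was measured by UPLC-HRMS in H9 hESC medium after 72h compound exposure with 24-hourly replenishment. Values are standard-normalized areas relative to 0.1% DMSO.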
# [14] = ACEA_AR_antagonist_AUC_viability: ACEA Biosciences xCELLigence Real-Time Cell Analysis on Androgen Receptor Antagonism for Viability (AID 2283776);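 note: 22Rv1 human prostate cancer cells growing on impedance electrode plates; area under impedance growth curve at 80 h after dosing as viability; hits lower the growth signal relative to DMSO meaning cytotoxicity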
# Procedure, shortened: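 Impedance read-out (RT-CES): area under growth curve at 80 h post-dose, loss of signal scored vs DMSO baseline. 22Rv1 cells; 8-pt 1:4 series, top 100 uM final, ≤0.5% DMSO; biological duplicate.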
compound,measurement,setting,value
Nc1ccc(C(=O)O)cc1,outcome,[1],inactive
same,outcome,[2],inactive
same,outcome,[3],inactive
same,AC50,[4],3.19 µM (active)
same,outcome,[5],inactive
same,outcome,[6],inactive
CC(C)c1ccc(O)c(C(C)C)c1,AC50,[4],29.7 µM (active)
same,AC50,[7],28.4 µM (active)
same,outcome,[8],inactive
same,outcome,[9],inactive
same,outcome,[10],inactive
CCCCC1C(=O)N(c2ccccc2)N(c2ccccc2)C1=O,AC50,[4],39.6 µM (active)
same,outcome,[7],inactive
same,outcome,[11],inactive
same,outcome,[8],inactive
same,outcome,[9],inactive
CC1(C)[C@@H]2CC[C@@]1(C)C(=O)C2,outcome,[12],inactive
same,outcome,[13],inactive
same,outcome,[10],inactive
same,outcome,[14],inactive
CC(C)c1cc(C(C)C)cc(C(C)C)c1,outcome,[10],inactive
same,outcome,[14],inactive
O=C(O)CCC(=O)O,outcome,[10],inactive
CCCCc1ccc(Cl)cc1,outcome,[10],inactive
same,outcome,[14],inactive
C=C[Si](OCCOC)(OCCOC)OCCOC,outcome,[10],inactive
N#Cc1ccc(C2CCCc3cncn32)cc1 (stereo not drawn),outcome,[8],inactive
same,outcome,[10],inactive
same,outcome,[14],inactive
CCCCNS(=O)(=O)c1ccc(C)cc1,outcome,[10],inactive
O=C(Oc1ccccc1)c1ccccc1O,outcome,[10],inactive
CC(C)(C)N,outcome,[10],inactive
same,outcome,[14],inactive
O=C(O)C1CCC(C(=O)O)CC1 (stereo not drawn),outcome,[10],inactive
O=C(O)CC(C(=O)O)S(=O)(=O)O (stereo not drawn),outcome,[10],inactive
same,outcome,[14],inactive
CCCCC(C=O)CC (stereo not drawn),outcome,[10],inactive
CC1=CC=C(C(C)C)CC1,outcome,[10],inactive
CC(C)COC(=O)CC(C(=O)OCC(C)C)S(=O)(=O)O (stereo not drawn),outcome,[10],inactive
Oc1ccc(-c2ccccc2)c(Cl)c1,outcome,[10],inactive
same,AC50,[14],0.598 µM (active)
CO[Si](C)(C)OC,outcome,[10],inactive
same,outcome,[14],inactive
Fc1ccc(Br)cc1,outcome,[10],inactive
CCCCNC(=S)NCCCC,outcome,[10],inactive
CCCCC(CC)COC(=O)/C=C/c1ccc(OC)cc1 (stereo not drawn),outcome,[10],inactive
CC1=CCC2CC1C2(C)C (stereo not drawn),outcome,[10],inactive
CCCCOCCOC(=O)COc1ccc(Cl)cc1Cl,outcome,[10],inactive
same,outcome,[14],inactive
CC12CCC(CC1)C(C)(C)O2,outcome,[10],inactive
CCN1CN(CC)CN(CC)C1,AC50,[8],0.396 µM (active)
same,outcome,[10],inactive
same,outcome,[14],inactive
CN(C)Cc1cc(CN(C)C)c(O)c(CN(C)C)c1,AC50,[10],4.16 µM (active)
C[Si](C)(C)N[Si](C)(C)C,outcome,[10],inactive
same,outcome,[14],inactive
NC(=O)Nc1ccccc1,outcome,[10],inactive
same,outcome,[14],inactive
CCCC=C(C=O)CC,outcome,[8],inactive
same,outcome,[10],inactive
CCCCCCCCCCCCCCCCCCOS(=O)(=O)O,outcome,[10],inactive
C=C[C@@]1(C)CC(=O)[C@]2(O)[C@@]3(C)[C@@H](O)CCC(C)(C)[C@@H]3[C@H](O)[C@H](OC(C)=O)[C@@]2(C)O1,outcome,[8],inactive
same,AC50,[10],6.78 µM (active)
same,outcome,[14],inactive
Cc1c(C(=O)c2c[nH]n(C)c2=O)ccc(S(C)(=O)=O)c1C1=NOCC1,outcome,[10],inactive
same,outcome,[14],inactive
CCCCC(CC)COS(=O)(=O)O (stereo not drawn),outcome,[10],inactive
same,outcome,[14],inactive
CCc1cccc(C)c1N,outcome,[10],inactive
same,outcome,[14],inactive
C=C(C)C1CC=C(C)CC1 (stereo not drawn),outcome,[10],inactive
Cc1ccc(C)c(OCCCC(C)(C)C(=O)O)c1,outcome,[14],inactive
CC(=O)OCc1ccccc1,outcome,[10],inactive
same,outcome,[14],inactive
O=C(Nc1ccccc1)c1cc(Cl)ccc1O,AC50,[10],14.3 µM (active)
same,AC50,[14],16.6 µM (active)
CCCCNS(=O)(=O)c1ccccc1,outcome,[10],inactive
same,outcome,[14],inactive
COC(=O)[C@H](Cc1ccccc1)NC(=O)[C@@H](N)CC(=O)O (H-Asp-Phe-OMe),outcome,[10],inactive
same,outcome,[14],inactive
Cc1cc(C)n(CO)n1,outcome,[10],inactive
same,outcome,[14],inactive
CC(C)=CCCC(C)=CC#N,outcome,[14],inactive
CCCC(CC)c1ccccc1 (stereo not drawn),outcome,[10],inactive
same,outcome,[14],inactive
CCCCC(=O)O,outcome,[10],inactive
same,outcome,[14],inactive
CCOC(=O)c1ccc(C)cc1,outcome,[14],inactive
CCCCCCCCCCCCCC(=O)OC(C)C,outcome,[10],inactive
same,outcome,[14],inactive
CCC[Si](OC)(OC)OC,outcome,[10],inactive
same,outcome,[14],inactive
CCCCCCOC(=O)CCCCC(=O)OCCCCCC,outcome,[14],inactive
CCCCCCO,outcome,[14],inactive
O=C(O)c1ccc2c(c1)C(=O)OC2=O,outcome,[14],inactive
CCC(C)(O)CCCC(C)C (stereo not drawn),outcome,[10],inactive
same,outcome,[14],inactive
CCCCCC[C@@H](O)C/C=C\CCCCCCCC(=O)OCC(O)CO (stereo partly drawn),outcome,[14],inactive
CCCCCCCCCC(C)=O,outcome,[10],inactive
same,outcome,[14],inactive
CCOC(=O)C1=NOC(c2ccccc2)(c2ccccc2)C1,outcome,[14],inactive
CC(C)(C)C1CCC(=O)CC1,outcome,[10],inactive
same,outcome,[14],inactive
CC(=O)OC1CCCCC1C(C)(C)C (stereo not drawn),outcome,[10],inactive
same,outcome,[14],inactive
CCCCCCCO,outcome,[14],inactive
CCOC(=O)c1ccccc1C,outcome,[10],inactive
same,outcome,[14],inactive
CCCCCCC=O,outcome,[10],inactive
same,outcome,[14],inactive
CCCCCCCCC(CO)CCCCCC (stereo not drawn),outcome,[10],inactive
same,outcome,[14],inactive
CCCCCCCCCCCC(=O)N(C)CC(=O)O,outcome,[10],inactive
same,outcome,[14],inactive
CCC1COC(=O)O1 (stereo not drawn),outcome,[14],inactive
O=C(OCCc1ccccc1)c1ccccc1,outcome,[10],inactive
same,outcome,[14],inactive
CCCCCC(=O)OCC,outcome,[14],inactive
CC(=O)OC(C)c1ccccc1 (stereo not drawn),outcome,[10],inactive
same,outcome,[14],inactive
C=C1C[C@H]2[C@@H]3C=C(C)C4=CC(=O)CC[C@]4(C)[C@H]3CC[C@]2(C)[C@@]1(OC(C)=O)C(C)=O,outcome,[10],inactive
same,outcome,[14],inactive
COc1cc(O)c(C(=O)c2ccccc2)cc1S(=O)(=O)O,outcome,[14],inactive
